Assay results from PubChem BioAssay (NCI).
Compounds without any hit were thinned out: in the full panel of roughly 79,000, 15% have a hit. Values without a mark were called inactive. Activity calls are given as the source filed them. Cut-off read from the data, not from the text of the source: active = growth inhibition above about 70%; inactive = the rest.

Tests used:
[1] = NCI Yeast Anticancer Drug Screen. Data for the rad50 strain (AID 155);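 note: 0% = growth of vehicle-only cultures of the same strain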; conditions: S. cerevisiae rad50 strain growth inhibition; at 50.0 µM; active compounds read high
How it was run: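 Readout: growth inhibition relative to vehicle-treated cultures. Compound exposure was carried out in a genetically defined yeast strain deficient in DNA damage repair.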

[2] = NCI Yeast Anticancer Drug Screen. Data for the mec2-1 strain (AID 157); conditions: S. cerevisiae mec2-1 strain, at 50.0 µM, active compounds read high
How it was run: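 Vehicle-treated cultures served as reference for growth inhibition of compound-exposed mec2-1 yeast.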

[3] = NCI Yeast Anticancer Drug Screen. Data for the cln2 rad14 strain (AID 165);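 note: 0% = growth equal to vehicle treated cultures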; conditions: S. cerevisiae cln2 rad14 strain, at 50.0 µM, active compounds read high
How it was run: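 Each compound was tested on cln2 rad14 yeast. Inhibition of growth was calculated against vehicle-exposed controls.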

[4] = NCI Yeast Anticancer Drug Screen. Data for the bub3 strain (AID 167); conditions: S. cerevisiae bub3 mutant strain, at 50.0 µM, active compounds read high
How it was run: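 Readout: yeast growth inhibition, expressed relative to vehicle-only wells. The test organism is a mutant strain from a panel with lesions in DNA repair or checkpoint genes.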

[5] = NCI Yeast Anticancer Drug Screen. Data for the mlh1 rad18 strain (AID 175); conditions: S. cerevisiae mlh1 rad18 strain growth inhibition; at 50.0 µM; active compounds read high
How it was run: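 Vehicle-treated cultures served as the reference for growth inhibition in a yeast strain carrying DNA damage repair alterations exposed to each compound.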

[6] = NCI Yeast Anticancer Drug Screen. Data for the sgs1 mgt1 strain (AID 161);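 note: 0% = growth of cultures given vehicle only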; conditions: S. cerevisiae sgs1 mgt1 strain, at 50.0 µM, active compounds read high
How it was run: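 Genetically altered yeast, compound exposure, growth inhibition relative to vehicle.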

SMILES	growth inhibition [1]	growth inhibition [2]	growth inhibition [3]	growth inhibition [4]	growth inhibition [5]	growth inhibition [6]
CN(C=O)/C=C/c1cc(O)ccc1O	-0.95%	-0.8%	-4.1%	7.7%	5.4%	
CCOc1cc2c(cnc3c4cc(OC)c(OC)cc4ccc23)cc1OC	-8.6%	-15.2%	-6.25%	-17.9%	-16.6%	
Cc1ccc(NC(=O)Oc2ccc(Br)cc2Br)c([N+](=O)[O-])c1	9.3%	-1.5%		4.55%	-6.9%	13.7%
CCOC(=O)C(=O)C1C(=O)Nc2ccccc21 (stereo not given)	-12.4%	-4.9%	-2.5%	-18.4%	-12.6%	
CCOC(=O)Nc1cc2c(c(N)n1)N=C(c1ccc(Cl)cc1Cl)CN2	33.4%	-29.5%	-5.1%	-6%	-8.45%	
CCCCCCCCCCCC(=O)N/N=C(\c1ccccc1)c1ccc(Cl)cc1	91.5% (active)	88.2% (active)	86.9% (active)	76.5% (active)	91.3% (active)	
CC1OS(=O)(=O)CS(=O)(=O)OC1C (stereo not given)	-50.1%	-24.9%	-61.4%	4.8%	-6.15%	
COC(=O)C(=O)C(C(=O)C(N)=O)c1nc2ccc(C(=O)c3ccccc3)cc2[nH]c1=O (stereo not given)	0.35%	5.45%	-9.25%	-19.1%	9.85%	
NC(=S)NNC(=O)C(Cc1ccccc1)NC(=O)OCc1ccccc1 (stereo not given)	1.75%	17.7%	-7.6%	15.7%	11.4%	
O=c1[nH]c(=O)c2[nH]cnc2[nH]1	8.05%	-6%	2.55%	9.9%	9.75%	
[N-]=[N+]=NC1(Cc2ccccc2)C(=O)c2cccc3c2N(CCC3)C1=O (stereo not given)	4.25%	8.55%	16.2%	25.7%	-11.2%	
O=C(O)C1C(c2ccccc2)CC(=O)N1c1ccc(Cl)cc1 (stereo not given)	1.55%	8.25%	1.1%	19.6%	-7.6%	
Cc1cccc(NC(=S)Nc2ccc(-c3ccc(NC(=S)Nc4cccc(C)c4)cc3)cc2)c1	-0.2%	22.6%	0.15%	16.2%	34.7%	
Cc1ccc2c(c1)C(c1ccccc1)(c1ccccc1)OC2=O	17.6%	11.9%	7.95%	11.4%	20.4%	
CN(C)CC(/C(Cc1ccccc1)=N\NC(=S)NN)c1ccccc1 (stereo not given)	23.1%	9.55%	21.4%	-3.25%	13.7%	
S=C([S-])[P+](C1CCCCC1)(C1CCCCC1)C1CCCCC1	-30.9%		-29.2%	-39.1%	-39.2%	-28.2%
N#CC1=C(c2ccccc2)C(=C2Nc3ccccc3N2)C2S/C(=C\c3ccccc3)C(=O)N2C1=N (stereo not given)	21.2%		-31.1%	4.45%	26.8%	10.4%
O=C1c2cccc3c(Br)ccc(c23)C(=O)N1CCCN1CCOCC1	63.5%		86.7% (active)	92.5% (active)	60.2%	80.2% (active)
COC(=O)C1C2OC(C(Br)C2Br)C1C(=O)OC (stereo not given)	-12.1%		-1.95%	-1.65%	-10.2%	-1.15%
[O-][N+](=Nc1ccc(Sc2ccccc2)cc1)c1ccc(Sc2ccccc2)cc1	-4.65%		-17%	21.9%	28.1%	19%
CCOC(OCC)C(N)=O	2.75%		11.3%	-6.3%	2.65%	-1.6%
CCCCSc1nc2c(=O)n(C)c(=O)n(C)c2n1C	2.1%		-5.7%	-12.7%	6.95%	10.8%
Cc1csc(NC(=O)C2C3CCC(O3)C2C(=O)O)n1 (stereo not given)	22.1%		10.4%	-4.95%	-12.6%	-6.5%
